VP16 counter – Gal4-VP16 reporter inhibition counter-screen. Drosophila S2 Gal4-VP16 UAS-luciferase, luminescence, 20 h. Potency, µM (top dose mostly 53.6 µM), for inactives: at the highest dose activity, negative = inhibition, usual class: inhibitors. 310,000 compounds, 3.5% hits. AID 2546;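 further: Gal4-VP16 expression switched on by copper sulfate through the metallothionein promoter; nearly all actives have a fitted effect of over 50% in size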
NPSR antagonist – neuropeptide S receptor (human) antagonism, cAMP. 220,000 compounds, 1% hits. Q6W5P4. CHO-NPSR cells, cAMP TR-FRET, antagonist mode. Potency, µM (doses to about 38.3 µM), for the others: top-dose activity change, negative = inhibition, most hits filed as inhibitors; further: nearly all actives have a fitted effect of over 50% in size
B2AR arrestin – agonists driving beta-arrestin recruitment to human beta2-adrenergic receptor | P07550 | beta-arrestin recruitment to beta2AR, cell-based reporter | Potency, µM (titrated, usually from 46.1 µM), without a hit: at the top dose activation, usual class: activators | 330,000 compounds, 0.02% hits | AID 492947;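 further: 0% = DMSO controls and full agonism = EC100 isoproterenol or metaproterenol; nearly all actives have a fitted effect of over 65% in size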
Target sequence (P07550 whole entry, looked up): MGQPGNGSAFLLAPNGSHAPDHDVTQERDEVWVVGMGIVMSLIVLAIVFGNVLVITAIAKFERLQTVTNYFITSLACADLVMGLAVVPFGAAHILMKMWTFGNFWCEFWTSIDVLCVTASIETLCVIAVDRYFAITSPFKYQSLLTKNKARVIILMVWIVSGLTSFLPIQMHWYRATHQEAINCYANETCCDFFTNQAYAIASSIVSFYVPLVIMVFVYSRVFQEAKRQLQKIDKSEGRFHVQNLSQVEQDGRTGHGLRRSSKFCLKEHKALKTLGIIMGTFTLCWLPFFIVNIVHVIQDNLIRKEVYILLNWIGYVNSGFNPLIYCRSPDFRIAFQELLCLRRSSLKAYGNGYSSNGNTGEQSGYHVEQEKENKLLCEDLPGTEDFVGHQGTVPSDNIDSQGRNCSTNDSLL
RORgamma inh – inhibitors of mouse ROR gamma transcriptional activity; AID 2551; 310,000 compounds, 5.4% hits; Drosophila S2 Gal4-RORgamma UAS-luciferase reporter, 20 h; Potency, µM (series often up to 53.6 µM), for inactives: at the top dose activity change, negative = inhibition, usual class: inhibitors; P51450; further: nearly all actives have a fitted effect of over 60% in size
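Read-out: Photinus luciferase luminescence; inhibitors lower reporter signal. Insect Schneider cells with Gal4-ROR gamma fusion under metallothionein promoter, UAS reporter; 700 uM final copper sulfate induction, 20 hr, ambient temperature.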
Active calls of the source: *; u = inconclusive; x = no result shown; [ ] = remark or other dose. Compounds with a hit are over-represented: about 5.7% of the library has one in this group of screens. The call rests on the fitted dose curve; in most records, active means well fitted curve in the direction sought with a large enough effect; inconclusive means small, poorly fitted or top-dose-only effect, or another doubt; inactive means no such curve, though single readings can be large; an effect the other way counts as inactive or inconclusive. Unless noted, on the % scale 0 is the no-effect control and ±100 the full control effect; potency means the concentration at half of the fitted maximal effect.

SMILES | VP16 counter | NPSR antagonist | B2AR arrestin | RORgamma inh
O=C(NN=C1CCCC1)c1ccc(O)cc1O | 11µM* | x | 0% | 7.9µM*
N/C(=N\OC(=O)c1ccc(Cl)cc1Cl)c1ccccc1 | u | -8%[46.1 µM] | 0% | 5µM*
COc1ccc(NC(=S)c2ccc(N(C)C)cc2)cc1 | 21% | -2% | 0% | u
CCOC(=O)c1c(C)oc2c1c1c(c3ccccc32)OCN(CCCC(=O)O)C1 | -7% | -1% | 0% | -4%
COc1cc(OC)c(NC(=S)NCc2ccc(F)cc2)cc1Cl | -27% | -17% | 0% | u
O=c1cc(CO)occ1O | -10% | x | x | -1%
O=C(CCC(=O)N1CCOCC1)NCCc1ccc(Cl)cc1Cl | -12% | x | 0% | 6.3µM*
S=C1NCN(Cc2ccccc2)CN1C1CCCCC1 | 4µM* | -5% | 0% | 0.79µM*
Cc1cc(Br)c2nc3c(c(C(=O)O)c2c1)CCCCC3 | -1% | 1µM* | 0% | u
Cc1ccc(NNC(=S)Nc2ccc(C(C)C)cc2)c(C)c1 | u | -10% | 0% | 11µM*
C=CCOC(=O)C(C(C)=O)C(NC(=O)OC)c1ccc(F)cc1 (stereo unspecified) | -4%[10 µM] | x | x | 1%[10 µM]
CCc1nc(C)cn1S(=O)(=O)c1ccc([N+](=O)[O-])cc1 | -9% | -34% | 0% | 1%
O=S(=O)(CCc1ccccc1)c1nnnn1C1CCCCC1 | 4% | x | x | -2%
O=C(NC1CCCCC1)N1CCNCC1 | 12% | x | 0% | 7.9µM*
CCOC(=O)Cc1csc(SCn2nnc3ccccc3c2=O)n1 | -7% | -15%[46.1 µM] | 0% | -13%
O=C(Nc1ccc(Cl)cc1)NC1CCCCC1 | u | -1%[46.1 µM] | 0% | 13%
Cc1ccc(-n2[nH]c(C)c(C=Nc3cc(C)ccn3)c2=O)cc1 | x | -21%[46.1 µM] | 0% | -2%[0.365 µM]
O=C(C1=C(O)C(=O)N(CC2CCCO2)C1c1ccc(Cl)cc1Cl)c1ccco1 (stereo unspecified) | -6% | x | 0% | 31%
Brc1ccc(-c2csc(NNC3=NCCCCC3)n2)cc1 | 14µM* | -4%[46.1 µM] | 0% | 7.1µM*
COc1cccc(C(=O)NCCS(=O)(=O)N2CCN(C(=O)c3ccco3)CC2)c1 | x | x | 0% | x
c1ccc(CNc2ncnc3sccc23)cc1 | 18µM* | x | 0% | -12%
Cc1ccc(NC(=S)NCCc2ccccc2)c(C)c1 | 3.5µM* | -26% | 3% | 2µM*
CCCNC(=O)[C@H](Cc1c[nH]c2ccccc12)NC(=O)c1ccccc1Cl | -2% | 14% | -1% | 14%
COc1ccccc1/C=N/NC(=O)c1ccc(NC(=O)c2cccc([N+](=O)[O-])c2)cc1 | 0% | -10% | 0% | 30%
Cc1nn(C(C)C(=O)NCc2ccco2)c(C)c1[N+](=O)[O-] (stereo unspecified) | -4% | 7% | 0% | 5%
SMILES | VP16 counter | NPSR antagonist | B2AR arrestin | RORgamma inh
Cc1ccc(-c2cc(C(=O)O)c3cc(Br)ccc3n2)o1 | 3% | -15% | 0% | -3%
CCSc1cc(C2C(C#N)=C(N)OC(C)=C2C(=O)OC)c(C)o1 (stereo unspecified) | -2% | -16%[46.1 µM] | 0% | 13µM*
COc1ccc(C2=CC(=O)N(Nc3ccccc3)C2=O)cc1 | 11µM* | -10% | 0% | u
CCCCCCCCCCOCC(O)CN (stereo unspecified) | 8% | x | x | -15%
COc1ccc(-n2c(=O)c(-c3cn(C)c4ccccc34)nc3cncnc32)cc1 | -4% | x | x | 28%
Cc1cccc(-c2n[nH]c(=S)n2/N=C/c2ccc(C)s2)c1 | 5.6µM* | -18% | -1% | 11µM*
Cn1ccnc1SCC(=O)N(C1CCCCC1)C1CCCCC1 | u | -17%[46.1 µM] | -1% | 11µM*
COC(=O)C1=C[C@@H](C(=O)OC)C2C3=C(C(=O)[C@]2(C)NC(=O)c2ccccc2)[C@H](C)n2c(=O)n(C)c(=O)n2[C@@H]3C1 (stereo partly specified) | -3% | x | x | 5%
COc1cc(OC)cc(C(=O)Nc2nc(-c3ccccc3)c(-c3ccccc3)o2)c1 | 2.8µM* | -14% | 0% | 1.4µM*
CC(C)(C)OC(=O)N1CCN(c2ccc(CNC(=O)c3ccc(Cl)cc3)cc2)CC1 | -6% | u | 0% | 41%
COc1cc(CN2C(=S)NC(C)(C)CC2(C)O)cc(OC)c1 (stereo unspecified) | 11µM* | 8% | 0% | 3.5µM*
